# Data taken from PubChem BioAssay (NCI).
# Compounds without any hit were thinned out: in the full panel of roughly 79,000, 15% have a hit. Unmarked numbers belong to inactive results. Active and inactive are the calls of the source. Rule as the data show it: active = growth inhibition above about 70%; inactive = the rest.
# Columns and labels:
# [1] = NCI Yeast Anticancer Drug Screen. Data for the rad50 strain (AID 155);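 also: 0% = growth of vehicle-only cultures of the same strain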; details: S. cerevisiae rad50 strain growth inhibition, active compounds read high
# Summary of the method: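 Compounds were tested on a yeast strain with an engineered DNA damage repair alteration; the reported value is growth inhibition normalised to vehicle treatment.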
# [2] = NCI Yeast Anticancer Drug Screen. Data for the mec2-1 strain (AID 157); details: S. cerevisiae mec2-1 strain, active compounds read high
# Summary of the method: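 Vehicle-treated cultures served as reference for growth inhibition of compound-exposed mec2-1 yeast.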
# [3] = NCI Yeast Anticancer Drug Screen. Data for the sgs1 mgt1 strain (AID 161);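 also: 0% = growth of cultures given vehicle only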; details: S. cerevisiae sgs1 mgt1 strain, active compounds read high
# Summary of the method: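 Test agents were incubated with a DNA-repair-mutant yeast strain. Growth was then read and compared against vehicle-treated controls.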
# [4] = NCI Yeast Anticancer Drug Screen. Data for the cln2 rad14 strain (AID 165);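 also: 0% = growth equal to vehicle treated cultures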; details: S. cerevisiae cln2 rad14 strain, active compounds read high
# Summary of the method: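 Each compound was tested on cln2 rad14 yeast. Inhibition of growth was calculated against vehicle-exposed controls.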
# [5] = NCI Yeast Anticancer Drug Screen. Data for the bub3 strain (AID 167); details: S. cerevisiae bub3 mutant strain, active compounds read high
# Summary of the method: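 Growth of a checkpoint-deficient yeast mutant is measured after compound exposure. Values represent inhibition relative to vehicle.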
# [6] = NCI Yeast Anticancer Drug Screen. Data for the mlh1 rad18 strain (AID 175); details: S. cerevisiae mlh1 rad18 strain growth inhibition, active compounds read high
# Summary of the method: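 Vehicle-treated cultures served as the reference for growth inhibition in a yeast strain carrying DNA damage repair alterations exposed to each compound.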
# [7] = at 5.0 µM (retest, dose inferred, filed as 0.5)
# [8] = at 50.0 µM (retest, dose inferred, filed as 5.0)
Compound,"growth inhibition [1, 7]","growth inhibition [1, 8]",growth inhibition ([1]; at 50.0 µM),"growth inhibition [2, 7]","growth inhibition [2, 8]",growth inhibition ([2]; at 50.0 µM),"growth inhibition [3, 7]","growth inhibition [3, 8]",growth inhibition ([3]; at 50.0 µM),"growth inhibition [4, 7]","growth inhibition [4, 8]",growth inhibition ([4]; at 50.0 µM),"growth inhibition [5, 7]","growth inhibition [5, 8]",growth inhibition ([5]; at 50.0 µM),"growth inhibition [6, 7]","growth inhibition [6, 8]",growth inhibition ([6]; at 50.0 µM)
CC[PH+](CC)CC[S-].CC[PH+](CC)CC[S-].[Au+].[Au+],5%,13%,46.4%,14%,18%,-0.55%,12%,23%,11.2%,4%,6%,-12.4%,14%,7%,8.1%,55%,15%,-35.8%
O=C(Nc1n[c]([Hg][Cl])[c]([Hg][Cl])s1)OCc1ccccc1,99% (active),98% (active),99% (active),99% (active),99% (active),99.5% (active),98% (active),99% (active),99.3% (active),34%,99% (active),98.9% (active),100% (active),99% (active),99.2% (active),99% (active),98% (active),98.9% (active)
C[N+](C)(C)CC1CCCC1=O (stereo unspecified),18%,70% (active),51.6%,16%,59%,21.3%,13%,58%,24.6%,11%,34%,19.2%,20%,70% (active),8.15%,21%,77% (active),22.6%
C[CH2][Sn]1([CH2]C)[O]S(=O)(=O)[O]1,15%,77% (active),70.2% (active),12%,95% (active),76.5% (active),12%,93% (active),25.4%,22%,56%,60.2%,13%,92% (active),45.1%,,,
CC1=C2C(=CC(C)(C)[C@@H]2O)C(=O)[C@](C)(O)C12CC2,44%,92% (active),80.6% (active),12%,96% (active),89.8% (active),53%,91% (active),80.8% (active),23%,90% (active),84.8% (active),12%,39%,7.1%,,,
CCOC(=O)CNC(=O)C1C2c3ccccc3C(c3ccccc32)C1C(=O)O (stereo unspecified),3%,38%,90.3% (active),3%,40%,95.4% (active),0%,39%,96% (active),1%,25%,95.9% (active),1%,45%,94% (active),-1%,32%,98.5% (active)
CC[C@@]1(O)C[C@H](OC2CC(N(C)C)C(O)C(C)O2)c2c(cc3c(c2O)C(=O)c2c(O)ccc(O)c2C3=O)[C@H]1C(=O)OC (stereo partly specified),96% (active),98% (active),91.1% (active),77% (active),98% (active),92.1% (active),88% (active),99% (active),92.5% (active),82% (active),99% (active),88.7% (active),88% (active),99% (active),91.2% (active),94% (active),98% (active),93.2% (active)
c1ccc(C(c2ccccc2)c2cccnc2)cc1,61%,97% (active),89.2% (active),59%,98% (active),91.2% (active),16%,98% (active),91.6% (active),55%,97% (active),88.9% (active),52%,98% (active),91.7% (active),54%,100% (active),90.8% (active)
CC(=O)[O][Sn]([c]1ccccc1)([c]1ccccc1)[c]1ccccc1,97% (active),99% (active),91.1% (active),99% (active),99% (active),93.4% (active),98% (active),98% (active),93.6% (active),90% (active),98% (active),92.8% (active),98% (active),96% (active),92.1% (active),,,
c1cc2n[pH]nc2cn1 (stereo unspecified),-10%,5%,5.55%,-3%,-8%,11.2%,-2%,-6%,21.2%,5%,-8%,1.2%,-1%,2%,11.6%,6%,6%,43.5%
